Measured values as given in PubChem BioAssay (Tox21).
Records with an inconclusive call do not appear. The source made the active and inactive calls. Calls follow the shape of the dose curve; as a rule, active = well fitted cell-killing curve with a large enough effect in the repeat runs; inconclusive = weak or mixed curves; inactive = flat fitted curve, though single readings scatter.

Experiment: qHTS RealTime-Glo MT Cell Viability Assay in HepG2 cells - 8 hour (AID 1224873); also: nearly all actives have a fitted effect of over 55% in size
Conditions: RealTime-Glo luminescence; series mostly up to 76.8 µM
Text: National Center for Advancing Translational Sciences [NCATS]
NIH Chemical Genomics Center [NCGC]
U.S. Environmental Protection Agency [EPA]
National Institutes of Environmental Health Sciences [NIEHS]
National Toxicology Program [NTP]
U.S. Food and Drug Administration [FDA]
Measure of cell viability is critical in the cell-base assay. Analysis of cell viability is necessary for the characterization of cell responses to cytotoxic drugs and environmental stress. A RealTime-Glo MT Cell Viability Assay to monitor cell viability in real time of continues cell culture during 40 hours of compound treatment was used to screen Tox21 10K library compounds in HepG2 cells. The RealTime-Glo MT Cell Viability Assay is a nonlytic, homogeneous, bioluminescent method to measure cell viability in real time using a simple, plate-based method. The assay involves adding NanoLuc luciferase and a cell-permeant prosubstrate to cells in culture. Viable cells reduce the proprietary prosubstrate to generate a substrate for NanoLuc luciferase. This substrate diffuses from cells into the surrounding culture medium, where it is rapidly used by the NanoLuc Enzyme to produce a luminescent signal. The signal correlates with the number of viable cells, making the assay well suited for cytotoxicity studies.
Tox21 Assay Protocol Summary:
The mixture of HepG2 cell suspension and reagents were dispensed at 600cells/6 ul/well in 1536-well tissue culture treated black solid bottom plates using a Multidrop dispenser. After the assay plates were incubated at a 37 C/5% CO2 incubator for 5 hours, 23 nL of compounds dissolved in DMSO, positive and negative controls was transferred to the assay plate by a pintool work station. The plates were incubated at 37 C for 40 hours. The luminescence intensity were measured at 0h, 8h, 16h, 24h, 32h and 40h time points using ViewLux plate reader during compound treatment.

SMILES | outcome
CC(=O)SCC(CC(=O)c1ccc(C)cc1)C(=O)O (stereo not given) | inactive
C=C(C)C(=O)OCCCC | inactive
Cc1cc(C)c(N)c(Cl)c1 | inactive
Cc1cc(O)c(Cl)cc1C | inactive
CCN(CC)CC | inactive
O=C1CCCc2c(O)cccc21 | inactive
c1coc(Cn2cccc2)c1 | inactive
BrCCOc1ccccc1 | inactive
COC(=O)c1cc(Cl)c(NC(C)=O)cc1OC | inactive
N#Cc1cc(NC(=O)C(=O)O)c(Cl)c(NC(=O)C(=O)O)c1 | inactive
NS(=O)(=O)c1cc2c(cc1C(F)(F)F)NCNS2(=O)=O | inactive
CCCCCCCOC(C)=O | inactive
COc1cc(S(N)(=O)=O)cc(C(=O)O)c1OC | inactive
C[C@]12C=CC(=O)C=C1[C@@H](F)C[C@@H]1[C@@H]2[C@@H](O)C[C@@]2(C)[C@H]1CC[C@]2(O)C(=O)CO | inactive
CN(C)c1ccncc1 | inactive
CNCCc1ccccn1 | inactive
COC(=O)/C=C(\C)CCC=C(C)C | inactive
CCCCCCCCCCCC(C)=O | inactive
CCCCCCC(O)CO (stereo not given) | inactive
CC(C)C(C)C | inactive

SMILES | outcome
O=C(c1ccccc1)c1cccc(O)c1 | inactive
COc1ccc(Cl)cc1C | inactive
O=C(O)/C=C(\CC(=O)O)C(=O)O | inactive
CC(C)(C)OC(=O)c1ccccc1C(=O)O | inactive
CCCCN1C(=O)c2ccccc2C1=O | inactive
CCCCCCCCS(=O)(=O)O | inactive
NCC1CCC(C(=O)Oc2ccc(CCC(=O)O)cc2)CC1 (stereo not given) | inactive
C=COCCCCO | inactive
O=C1c2ccccc2C(=O)N1CO | inactive
COC(=O)c1ccc(NC(C)=O)cc1OC | inactive
CC(C)(O)c1ccc(C(C)(C)O)cc1 | inactive
Cc1ccc2cccnc2c1 | inactive
CC1=C(O)C(=O)CO1 | inactive
CC[C@@]1(c2ccccc2)NC(=O)N(C)C1=O | inactive
COc1cc(NS(=O)(=O)c2ccc(N)cc2)ncn1 | inactive
O=C[C@@H](O)[C@H](O)[C@H](O)CO | inactive
Cc1cc(N)no1 | inactive
O=Cc1ccc(C(=O)O)cc1 | inactive
C[Si](C)(C)O[Si](O)(O)O | inactive
CCCC(C)C(O)CC (stereo not given) | inactive
